Test results from PubChem BioAssay (EPA / NIEHS).
Records with an inconclusive call do not appear. Active and inactive are the calls of the source. Rule for the calls, unless noted: active = hit-call score of the fitted dose curve at least 0.9, where 1 is the maximum; inactive = score below 0.9.

experiment: Tanguay_ZF_120hpf_TR_legacy: (Legacy) Oregon State University Tanguay Lab 120 Hour Post-fertilization zebrafish Assay for Touch Response (AID 2283667; active = hit-call score of the fitted dose curve at least 0.9, where 1 is the maximum)
Procedure, shortened: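 Tropical 5D wild-type zebrafish embryos statically exposed to 120 hpf at 28°C, sealed and dark-covered, 0.64% DMSO final; touch response scored as present/absent by brightfield microscopy at 120 hpf. Trimethyltin chloride 5 uM positive control; dead embryos not scored.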

Structure (SMILES) | outcome | AC50
Cc1cccc2ccccc12 | inactive | 
NCc1cccc(C2CCN(C(=O)c3ccc(C#Cc4ccccc4F)o3)CC2)c1 | inactive | 
Cc1ncc(CO)c(CO)c1O | inactive | 
O=CCCCC=O | inactive | 
CCCCCCCCCCCO | inactive | 
Cc1cc(F)ccc1-c1cc(N2CC[C@@H](O)[C@H]2CO)ncc1N(C)C(=O)C(C)(C)c1cc(C(F)(F)F)cc(C(F)(F)F)c1 | inactive | 
CCCCCCCCCC(=O)O | inactive | 
Cc1ccc(C(C)C)cc1 | inactive | 
Cc1cc2c(cc1C(F)(F)F)N(C(=O)Nc1ccc(Oc3cccnc3C)nc1)CC2 | inactive | 
CCCCCCCCN(C)CCCCCCCC | inactive | 
O=c1[nH]sc2ccccc12 | inactive | 
O=C(O)Cn1c(=O)n(Cc2ccc(Br)cc2F)c(=O)c2ccc(Cl)cc21 | inactive | 
CN1C(=O)CC[C@H]1c1cccnc1 | inactive | 
CCCCCCCCCCCC[N+](C)(C)C | inactive | 
CCN(Cc1cccc(S(=O)(=O)O)c1)c1ccc(C(=C2C=CC(=[N+](CC)Cc3cccc(S(=O)(=O)O)c3)C=C2)c2ccccc2S(=O)(=O)[O-])cc1 | inactive | 
O=C(O)Cc1cc(I)c(Oc2ccc(O)c(I)c2)c(I)c1 | inactive | 
O=C(O)c1ccccc1-n1cc(C(=O)O)c(=O)c2cc(Nc3c(F)cc(F)cc3Cl)c(Cl)cc21 | inactive | 
OCCO | inactive | 
OC12N=C(c3ccccc3)SC1Cc1cc(Cl)ccc12 (configuration not stated) |  | 14.9 µM (active)
CCN(Cc1cccnc1)C(=O)c1cccc(Cl)c1[C@]1(C)C(=O)N(Cc2ccc(OC)cc2OC)c2ccc(Cl)cc21 | inactive | 
CCO[Si](CCCNC(N)=O)(OCC)OCC | inactive | 
O=C(O)c1ccccc1C(=O)OCc1ccccc1 | inactive | 
COCC(C)OCC(C)OCC(C)O (configuration not stated) | inactive | 
c1ccc2ccccc2c1 | inactive | 
c1ccc2n[nH]nc2c1 | inactive | 
CO[C@H]1/C=C/O[C@@]2(C)Oc3c(C)c(O)c4c(O)c(c(/C=N/N5CCN(C)CC5)c(O)c4c3C2=O)NC(=O)/C(C)=C\C=C\[C@H](C)[C@H](O)[C@@H](C)[C@@H](O)[C@@H](C)[C@H](OC(C)=O)[C@@H]1C | inactive | 
Oc1ccccc1 | inactive | 

experiment: CCTE_Padilla_ZF_144hpf_TERATOSCORE: (Legacy) CCTE's 144 Hour Post-fertilization zebrafish Assay Teratoscore, Padilla Lab (AID 2283679);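 for AC50: zebrafish embryos with chorions exposed by immersion from 6-8 hpf to 5 dpf with daily renewal; teratogenicity score from eye scoring of death hatching and malformations at 144 hpf; higher score means more developmental defects relative to DMSO baseline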
Procedure, shortened: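 Larvae scored by eye at 144 hpf for death, hatching and malformations after a day in clean Hanks'. Before that, daily-renewed exposure at 80 uM (0.4% DMSO, 26C) from roughly 6-8 hpf through 5 dpf, 4 embryos per chemical.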

Structure (SMILES) | AC50 | outcome
CC1(C)NC(=O)N(c2ccc([N+](=O)[O-])c(C(F)(F)F)c2)C1=O | 17.2 µM (active) | 
NCc1cccc(C2CCN(C(=O)c3ccc(C#Cc4ccccc4F)o3)CC2)c1 | 14.5 µM (active) | 
Cc1ncc(CO)c(CO)c1O |  | inactive
O=CCCCC=O |  | inactive
CCCCCCCCCCCO | 62.4 µM (active) | 
Cc1cc(F)ccc1-c1cc(N2CC[C@@H](O)[C@H]2CO)ncc1N(C)C(=O)C(C)(C)c1cc(C(F)(F)F)cc(C(F)(F)F)c1 | 4.05 µM (active) | 
CCCCCCCCCC(=O)O | 65.8 µM (active) | 
O=c1[nH]sc2ccccc12 | 16.4 µM (active) | 
CC(O)CC(C)(C)O (configuration not stated) |  | inactive
CN1C(=O)N(c2ccccc2Br)Cc2cnc(Nc3ccc4c(c3)OCC(CO)O4)nc21 (configuration not stated) | 4.31 µM (active) | 
CCN(Cc1cccc(S(=O)(=O)O)c1)c1ccc(C(=C2C=CC(=[N+](CC)Cc3cccc(S(=O)(=O)O)c3)C=C2)c2ccccc2S(=O)(=O)[O-])cc1 |  | inactive
O=C(O)Cc1cc(I)c(Oc2ccc(O)c(I)c2)c(I)c1 | 0.101 µM (active) | 
CC1=CC(=O)/C(=C(/C)O)C(=O)O1 |  | inactive
CC/C(=C(/CC)c1ccc(O)cc1)c1ccc(O)cc1 | 5.03 µM (active) | 
CCN(Cc1cccnc1)C(=O)c1cccc(Cl)c1[C@]1(C)C(=O)N(Cc2ccc(OC)cc2OC)c2ccc(Cl)cc21 | 5.26 µM (active) | 
CN(C)C(=O)C1(N2CCCCC2)CCN(CC[C@@]2(c3ccc(Cl)c(Cl)c3)CN(C(=O)c3ccccc3)CCO2)CC1 | 15 µM (active) | 
c1ccc2n[nH]nc2c1 |  | inactive

experiment: STM_H9_OrnithineISnorm_perc: Stemina devTOX quickPredict H9 human embryonic stem cell (hESC)-based Assay for Ornithine (ORN) Metabolite Biomarker, Normalized (AID 2283712);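 note: ornithine released into spent medium during last day measured by mass spectrometry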
Procedure, shortened: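 Undifferentiated pluripotent H9 hESCs were exposed to compound for 72h, with media and compound replaced every 24h. Ornithine in final 24-h conditioned media was measured by UPLC-HRMS, normalized to 13C-labeled spike-in standard and to median 0.1% DMSO control.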

Structure (SMILES) | AC50 | outcome
O=C=NCCCCCCN=C=O | 0.0164 µM (active) | 
CCCCCCCCN(C)CCCCCCCC |  | inactive
CN1C(=O)N(c2ccccc2Br)Cc2cnc(Nc3ccc4c(c3)OCC(CO)O4)nc21 (configuration not stated) | 1.42 µM (active) | 
CN1C(=O)CC[C@H]1c1cccnc1 |  | inactive
CCCCCCCCCCCC[N+](C)(C)C | 7.79 µM (active) | 
OCCO |  | inactive
CC/C(=C(/CC)c1ccc(O)cc1)c1ccc(O)cc1 |  | inactive
CN(C)C(=O)C1(N2CCCCC2)CCN(CC[C@@]2(c3ccc(Cl)c(Cl)c3)CN(C(=O)c3ccccc3)CCO2)CC1 | 8.19 µM (active) | 
CO[C@H]1/C=C/O[C@@]2(C)Oc3c(C)c(O)c4c(O)c(c(/C=N/N5CCN(C)CC5)c(O)c4c3C2=O)NC(=O)/C(C)=C\C=C\[C@H](C)[C@H](O)[C@@H](C)[C@@H](O)[C@@H](C)[C@H](OC(C)=O)[C@@H]1C |  | inactive

experiment: STM_H9_CystineISnorm_perc: Stemina devTOX quickPredict H9 human embryonic stem cell (hESC)-based Assay for Cystine (CYSS) Metabolite Biomarker, Normalized (AID 2283713)
Procedure, shortened: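 Undifferentiated H9 hESCs were exposed to compound for 72h, with medium and compound replaced every 24h. Final-24h conditioned medium was deproteinized and analyzed by UPLC-HRMS. Cystine EIC area was normalized to spiked C13 standard and 0.1% DMSO median.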

Structure (SMILES) | outcome | AC50
O=C=NCCCCCCN=C=O | inactive | 
CCCCCCCCN(C)CCCCCCCC | inactive | 
CN1C(=O)N(c2ccccc2Br)Cc2cnc(Nc3ccc4c(c3)OCC(CO)O4)nc21 (configuration not stated) |  | 1.06 µM (active)
CN1C(=O)CC[C@H]1c1cccnc1 | inactive | 
CCCCCCCCCCCC[N+](C)(C)C |  | 1.6 µM (active)
OCCO | inactive | 
CC/C(=C(/CC)c1ccc(O)cc1)c1ccc(O)cc1 | inactive | 
CN(C)C(=O)C1(N2CCCCC2)CCN(CC[C@@]2(c3ccc(Cl)c(Cl)c3)CN(C(=O)c3ccccc3)CCO2)CC1 | inactive | 
CO[C@H]1/C=C/O[C@@]2(C)Oc3c(C)c(O)c4c(O)c(c(/C=N/N5CCN(C)CC5)c(O)c4c3C2=O)NC(=O)/C(C)=C\C=C\[C@H](C)[C@H](O)[C@@H](C)[C@@H](O)[C@@H](C)[C@H](OC(C)=O)[C@@H]1C |  | 3.27 µM (active)
